Data taken from the supplement of paper PMC13380429.

Test system: Vero E6 infected with SARS-CoV-2
Test: morphology score (similarity to uninfected cells); higher = more like uninfected cells
Details: 24 h

Row | SMILES | morphology score
1 | CN1C[C@@H]2C[C@H]1CN2c1cc2c(cc1F)c(=O)c(C(=O)O)cn2C1CC1 [danofloxacin] (10 µM) | 0.319
2 | Cc1cc(Nc2cc(C)c(C#N)c(N[C@@H](C)CCCC(C)(C)O)n2)n[nH]1 (10 µM) | -0.0857
3 | NS(=O)(=O)OC[C@@H]1C[C@@H](n2ccc3c(N[C@H]4CCc5ccccc54)ncnc32)C[C@@H]1O [pevonedistat] (0.833333 µM) | -0.404
4 | Cc1cccc(-c2n[nH]cc2-c2ccc3ncccc3n2)n1 [repsox] (10 µM) | 0.188
5 | O=C(NCC(=O)N1CC[C@H](N[C@H]2CC[C@@](O)(c3ccc(-c4ncccn4)cn3)CC2)C1)c1cccc(C(F)(F)F)c1 (10 µM) | 0.0269
6 | CC(C)(C)OC(=O)c1ncn2c1[C@@H]1CCCN1C(=O)c1c(Br)cccc1-2 [bretazenil] (10 µM) | 0.108
7 | CCCN(CCC)C(=O)C1=Cc2ccc(-c3ccc(C(=O)N4CCCC4)cc3)cc2N=C(N)C1 [motolimod] (10 µM) | 0.14
8 | C#C[C@]1(O)CC[C@H]2[C@@H]3CCC4=CC(=O)CC[C@@H]4[C@H]3CC[C@@]21CC [norgestrel] (10 µM) | 0.191
9 | [N-]=[N+]=N[C@]1(CO)O[C@@H](n2ccc(N)nc2=O)[C@H](O)[C@@H]1O (10 µM) | 0.0194
10 | C[S+]([O-])CCCCN=C=S (stereo unspecified) [sulforaphane] (10 µM) | 0.924
11 | NC(=O)CN1CC[C@@H](NC(=O)[C@@H]2CCCN2)C1=O (10 µM) | 0.096
12 | CC[C@@H](C)Nc1cc(C(=O)N[C@H]2C[C@H]3CC[C@@H](C2)N3c2ccc(C(=O)C3CC3)cn2)c(C)cc1C(N)=O (10 µM) | 0.188
13 | C[C@H](Nc1ncnc2nc[nH]c12)c1cc2cccc(Cl)c2c(=O)n1-c1ccccc1 [duvelisib] (0.833333 µM) | 0.0653
14 | CCC(CC)(NC(=O)C(C)C)C(=O)N[C@@H](CCCNC(=N)N)C(=O)NC1(C(=O)NC(c2ccc(F)cc2)c2ccc(F)cc2)CCCC1 (10 µM) | -0.044
15 | O=C(O)COC(=O)Cc1ccccc1Nc1c(Cl)cccc1Cl [aceclofenac] (10 µM) | -0.0479
16 | CC(C)(C)CC(=O)Nc1c(F)cc(C(=O)/N=c2\sccn2COP(=O)(O)O)cc1F (10 µM) | 0.0762

Row | SMILES | morphology score
17 | O=C(O)COc1ccc(/C=C2\SC(=O)NC2=O)cc1 (10 µM) | 0.0392
18 | N[C@@H]1[C@H]2CN(c3nc4c(cc3F)c(=O)c(C(=O)O)cn4-c3ccc(F)cc3F)C[C@@H]12 [trovafloxacin] (10 µM) | 0.276
19 | N=C(N)SCCc1c[nH]cn1 [imetit] (10 µM) | 0.1
20 | O=C(Nc1ccccc1)N1CCN(c2nc(-c3ccccc3)ns2)CC1 (10 µM) | -0.272
21 | O=C(CCCN1CCC2(CC1)C(=O)NCN2c1ccccc1)c1ccc(F)cc1 [spiperone] (10 µM) | 0.763
22 | CNc1nc(-c2ccc3c(N)n[nH]c3c2)cc(N2C[C@@H](C(=O)NC3CCCCC3)CC[C@H]2C)n1 (0.833333 µM) | 0.0384
23 | CN[C@@H]1[C@@H](O[C@H]2O[C@H](CO)[C@@H](N)[C@H](O)[C@H]2O)O[C@H]2C[C@@H](N)[C@@H](O[C@H]3[C@H](O)[C@@H](O)[C@H](N)C[C@@H]3N)O[C@@H]2[C@@H]1O [apramycin] (10 µM) | 0.0655
24 | O=C1CC[C@@]2(O)[C@H]3Cc4ccc(O)c5c4[C@@]2(CCN3CC2CC2)[C@H]1O5 (10 µM) | -0.0472
25 | Nc1nc(NC2CC2)c2ncn([C@H]3C=C[C@@H](CO)C3)c2n1 (10 µM) | 0.0446
26 | Cn1cc(C2=C(c3ccc(Cl)cc3Cl)C(=O)NC2=O)c2ccccc21 (10 µM) | 0.00458
27 | CC1(C)O[C@@H]2[C@@H](CO[C@@]3(COS(N)(=O)=O)OC(C)(C)O[C@@H]23)O1 [topiramate] (10 µM) | 0.00625
28 | O=c1c(-c2ccc(O)cc2)coc2cc(O)ccc12 [daidzein] (10 µM) | 0.126
29 | CCCCc1oc2ccc(NS(C)(=O)=O)cc2c1C(=O)c1ccc(OCCCN(CCCC)CCCC)cc1 [dronedarone] (0.833333 µM) | -0.0676
30 | O=C1NC(=O)/C(=C/c2ccc3c(c2)OC(F)(F)O3)S1 (10 µM) | -0.0969
31 | CN[C@H]1C(=O)N[C@@H]2Cc3ccc(cc3)Oc3cc4cc(c3O[C@@H]3O[C@H](C(=O)O)[C@@H](O)[C@H](O)[C@H]3NC(=O)CCCCCCCCC(C)C)Oc3ccc(cc3Cl)[C@@H](O)[C@@H]3NC(=O)[C@H](NC(=O)[C@@H]4NC(=O)[C@@H](NC2=O)c2cc(cc(O)c2Cl)Oc2cc1ccc2O)c1ccc(O)c(c1)-c1c(O[C@H]2O[C@H](CO)[C@@H](O)[C@H](O)[C@@H]2O)cc(O)cc1[C@@H](C(=O)NCCCN(C)C)NC3=O [dalbavancin] (10 µM) | -0.218
